Measurements: PubChem BioAssay
Values without a mark were called inactive.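 The calls were made as follows: active = at least 20% inhibition of 6-phosphogluconate dehydrogenase activity; inactive = the rest.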 Where a SMILES comes first, the peptide text is derived from it.

Biological target: 6-phosphogluconate dehydrogenase, decarboxylating (Homo sapiens) (UniProt P52209)
Experiment: inhibition of human phosphogluconate dehydrogenase – biochemical, recombinant enzyme, NADPH absorbance, primary screen (AID 1159550)
Settings: recombinant 6PGD, NADPH absorbance 341 nm; at 10 µM; hits give high values

6-phosphogluconate dehydrogenase, decarboxylating (Homo sapiens), sequence (P52209 whole entry, looked up): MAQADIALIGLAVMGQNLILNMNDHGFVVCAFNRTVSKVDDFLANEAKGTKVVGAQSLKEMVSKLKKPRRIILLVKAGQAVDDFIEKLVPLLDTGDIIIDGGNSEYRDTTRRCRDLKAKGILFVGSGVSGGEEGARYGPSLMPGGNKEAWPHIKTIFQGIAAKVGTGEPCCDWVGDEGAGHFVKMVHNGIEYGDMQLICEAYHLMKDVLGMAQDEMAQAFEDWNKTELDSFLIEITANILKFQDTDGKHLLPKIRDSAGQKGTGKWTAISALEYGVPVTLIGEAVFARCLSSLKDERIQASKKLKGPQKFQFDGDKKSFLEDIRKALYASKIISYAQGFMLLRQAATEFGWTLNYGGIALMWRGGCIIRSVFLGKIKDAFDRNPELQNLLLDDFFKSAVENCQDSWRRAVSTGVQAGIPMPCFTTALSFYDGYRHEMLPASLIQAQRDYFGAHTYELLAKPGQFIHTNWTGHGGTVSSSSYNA

| SMILES | inhibition |
| --- | --- |
| N[C@@H](COCc1ccccc1)C(=O)O | 3.6% |
| CC(=O)O[C@H]1CC[C@]2(C)C(C[C@H](OC(C)=O)[C@]3(C)C4=CC(=O)O[C@H](c5ccoc5)[C@@]4(C)CCC23)C1(C)C (stereo partly specified) | -15.5% |
| COc1ccc(-c2cc(=O)c3ccc(OC)cc3o2)cc1 | -4.22% |
| CC(=O)Oc1ccc2c(c1C(C)C)CCC1C(C)(C)CCCC21C (stereo unspecified) | 2.45% |
| COc1ccc(C(C)C(=O)c2ccc(O)cc2O)cc1 (stereo unspecified) | 10.6% |
| CCN1CC2CCC(OC)C34C2C(O)C2(OCOC25CC(OC)C2CC3(O)C5C2OC)C14 (stereo unspecified) | 4.26% |
| CC(=O)O[C@H](CC(=O)[O-])C[N+](C)(C)C | -15.2% |
| C=CC(C)(CCC1C(=C)CC(OC(C)=O)C2C(C)(C)CCCC12C)OC(C)=O (stereo unspecified) | 11.4% |
| CC12CCC3c4ccc(OC(=O)c5ccccc5)cc4CCC3C1CCC2=O (stereo unspecified) | -9.5% |
| CC(=O)Oc1ccc2c(c1)CC[C@@H]1[C@@H]2CC[C@]2(C)C(=O)CC[C@@H]12 | -18% |
| CC(=O)Oc1cc2c(c(C)c1OC(C)=O)CC1OC13[C@@]2(C)CC[C@@]1(C)C2C[C@](C)(C(=O)O)CC[C@]2(C)CC[C@]31C (stereo partly specified) | 2.26% |
| COc1c(-c2ccccc2)oc2c(OC)cccc2c1=O | -9.55% |
| NCCCC(N)CC(=O)NCC1NC(=O)C(CO)NC(=O)C(N)CNC(=O)C(C2CCNC(N)=N2)NC(=O)/C(=C/NC(N)=O)NC1=O (stereo unspecified) | -0.986% |
| COc1cc2c(cc1OC)[C@H]1Cc3ccc(OC)c(OC)c3CN1CC2 | 6.86% |
| CCOC(=O)c1c(C)cc(O)c(C)c1O | -2.48% |
| CO[C@H]1/C=C/O[C@@]2(C)Oc3c(C)c(O)c4c(O)c(c(/C=N/N5CCN(C)CC5)c(O)c4c3C2=O)NC(=O)/C(C)=C/C=C/[C@H](C)[C@H](O)[C@@H](C)[C@@H](O)[C@@H](C)[C@H](OC(C)=O)[C@@H]1C | 18.2% |

| SMILES | inhibition |
| --- | --- |
| CC(C)C[C@H](NC(=O)[C@H](C)N)C(=O)O (H-Ala-Leu-OH) | -6.83% |
| CC(=O)OC1CCC2(C)C(CCC3(C)C2CC=C2C4CC(C)(C)CCC4(C)CCC23C)C1(C)C (stereo unspecified) | 3.75% |
| CC1(C)C(=O)CC[C@@]2(C)C1C[C@@H](O)[C@@]1(C)C3=CC(=O)O[C@@H](c4ccoc4)[C@]3(C)CCC21 (stereo partly specified) | -10.8% |
| O=C1C=CC2=C3c4cc(O)c(O)cc4CC3(O)COC2=C1 (stereo unspecified) | 4.16% |
| C[C@H](N)CO | -0.518% |
| CC(C)c1c(O)ccc2c1CCC1C(C)(CO)CCCC21C (stereo unspecified) | -0.0186% |
| CC1(C)C(=O)C2OC2C2(C)C1CC(=O)C1(C)C2CCC2(C)C(c3ccoc3)OC(=O)C3OC321 (stereo unspecified) | 2.22% |
| N[C@@H](Cc1ccccc1)C(=O)N[C@@H](Cc1ccc(O)cc1)C(=O)O (H-Phe-Tyr-OH) | -6.19% |
| COC(=O)C[C@H]1C(C)(C)C2(Cl)O[C@@]34CC2C(=O)[C@]1(C)C3CC[C@]1(C)C4=CC(=O)O[C@H]1c1ccoc1 (stereo partly specified) | 6.04% |
| O=C(O)[C@H]1CCCNC1 | 2.88% |
| O=C(Oc1cc(OC(=O)c2ccccc2)c2c(c1)O[C@H](c1ccc(OC(=O)c3ccccc3)c(OC(=O)c3ccccc3)c1)[C@@H](OC(=O)c1ccccc1)C2)c1ccccc1 | -9.47% |
| CC(C)=CCC[C@](C)(O)C1CC=C(C)CC1 (stereo partly specified) | 1.33% |
| NCC1O[C@@H](O[C@H]2C(O)C(O[C@@H]3OC(CO)[C@H](O)[C@H](N)C3O)[C@@H](N)C[C@H]2N)C(O)[C@@H](O)[C@H]1O (stereo partly specified) | -2.65% |
| COc1ccc2c(c1)CC[C@@H]1[C@@H]2CC[C@]2(C)[C@@H](O)[C@H](O)C[C@@H]12 | 5.45% |
| CC(=O)OC1CCC2(C)C(CCC3C2CCC2(C)C3CC3OC4(CCC(C)CO4)C(C)C32)C1 (stereo unspecified) | 4.61% |
